PLK1 PBD block = blocks phosphopeptide binding to human PLK1 polo-box domain; 360,000 tested, 2.8% active; Plk1 PBD binding of FITC phosphopeptide, fluorescence polarization; P53350; Potency, µM, without a hit: max response, negative = inhibition, hits mostly inhibitors; note: series mostly up to about 57 µM; % is set by controls: 0 for no effect and ±100 for the full control effect; nearly all actives have a fitted effect of over 65% in size
Sfp inh = blocks B. subtilis Sfp PPTase activity. Potency, µM, for the others: largest response in the series, negative = inhibition, hits mostly inhibitors. Biochemical Sfp PPTase activity, qHTS. 310,000 tested, 3.5% active;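 note: the enzyme is Sfp with the accession as filed and its product quenches rhodamine fluorescence; 0% = enzyme reaction without inhibitor and -100% = no enzyme wells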
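Step 1, compound plus 15 nM Sfp-PPTase, 15 min, room temperature. Step 2, add rhodamine-CoA (5 uM) and BHQ-2-YbbR (12.5 uM). Step 3, read 525/598 nm fluorescence at 0 and 30 min.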
HP1b chromo inh = HP1-beta chromodomain-methylated histone interaction inhibition. AlphaScreen HP1-beta / biotin-H3K9me3 peptide binding. Potency, µM (highest dose often 114 µM), without a hit: top-dose activity change, negative = inhibition, hits mostly inhibitors. 390,000 tested, 0.56% active. AID 540317; note: nearly all actives have a fitted effect of over 70% in size
Target sequence (P83916 whole entry, looked up): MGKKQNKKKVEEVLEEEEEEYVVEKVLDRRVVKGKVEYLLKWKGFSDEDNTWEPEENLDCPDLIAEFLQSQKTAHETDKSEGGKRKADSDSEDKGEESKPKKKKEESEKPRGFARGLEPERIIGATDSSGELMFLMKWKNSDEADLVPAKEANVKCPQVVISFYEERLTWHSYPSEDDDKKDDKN
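HP1-beta protein (50 nM final) preincubated 30 min at room temperature with biotinylated H3(1-18)K9me3 peptide (50 nM) in PBS pH 7.4, 0.01% Tween-20, then compound added for 30 min. AlphaScreen streptavidin donor/nickel chelate acceptor beads (10 ug/mL final), 30 min dark, luminescence read.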
G9a inh = blocks human histone lysine methyltransferase G9a; G9a H3K9 monomethylation, AlphaScreen, 2 h; Potency, µM (doses to about 102 µM), without a hit: top-dose activity, negative = inhibition, actives largely listed as inhibitors; 350,000 tested, 8.8% active; note: % is set by controls: 0 for no effect and ±100 for the full control effect; nearly all actives have a fitted effect of over 75% in size
Target sequence (Q96KQ7 913-1193 limits assumed): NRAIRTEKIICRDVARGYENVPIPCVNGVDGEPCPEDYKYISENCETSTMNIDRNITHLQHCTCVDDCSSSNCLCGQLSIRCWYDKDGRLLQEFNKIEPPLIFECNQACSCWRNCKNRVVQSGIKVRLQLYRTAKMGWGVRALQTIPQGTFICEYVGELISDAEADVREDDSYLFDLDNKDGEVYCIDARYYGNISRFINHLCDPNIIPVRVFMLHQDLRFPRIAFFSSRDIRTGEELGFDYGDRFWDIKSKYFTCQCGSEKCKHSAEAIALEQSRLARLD
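Compounds were preincubated with 20 nM G9a for 15 min, after which biotinylated H3K9 peptide (500 nM) and SAM (20 uM) started a 2 h room-temperature reaction. Monomethylated product was quantified by antibody-based AlphaScreen chemiluminescence.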
BAZ2B inh = inhibitors of human BAZ2B bromodomain. Q9UIF8. AlphaScreen BAZ2B-H3K14Ac peptide displacement. Potency, µM (titrated, usually from 114 µM), for the others: top-dose activity change, negative = inhibition, usual class: inhibitors. 360,000 tested, 4.4% active. AID 504333; note: % is set by controls: 0 for no effect and ±100 for the full control effect; nearly all actives have a fitted effect of over 60% in size
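BAZ2B 50 nM plus b-H3(5-23)K14Ac 50 nM, PBS pH 7.4/0.01% Tween-20, 30 min RT; compound added (max 110 uM), 30 min RT; streptavidin donor/Ni-chelate acceptor beads 10 ug/mL final, 20 min dark; AlphaScreen read.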
JMJD2A Tudor = blocks the human JMJD2A Tudor domain; O75164; AlphaScreen JMJD2A-Tudor / H3K4me3 peptide binding; 390,000 tested, 4.4% active; Potency, µM (highest dose often 114 µM), for inactives: at the top dose activity change, negative = inhibition, hits mostly inhibitors; note: % is set by controls: 0 for no effect and ±100 for the full control effect; nearly all actives have a fitted effect of over 50% in size
The depositor's hits bear a star; ? = inconclusive; . = no result given; [ ] = dose if it differs, or a comment. Only some compounds are listed: those with a hit (about 12% of all), similar ones and a draw of the others. Calls come from the whole dose curve; as a rule, active = well fitted curve in the direction sought with a large enough effect; inconclusive = small, poorly fitted or top-dose-only effect, or another doubt; inactive = no such curve, though single readings can be large; an effect the other way counts as inactive or inconclusive. Potency is the fitted concentration of half-maximal effect.

SMILES | PLK1 PBD block | Sfp inh | HP1b chromo inh | G9a inh | BAZ2B inh | JMJD2A Tudor
Cc1ccccc1NC(=O)c1c(C)oc2ccc(O)c(CN3CCCCCC3)c12 | . | . | -27% | -20%[59 µM] | -10% | -26%
O=C(O)/C(=C/c1ccco1)NC(=O)c1ccccc1 | -24% | -19% | -3% | 45µM* | -30% | ?
O=C(Nc1nc2ccccc2s1)C1CCN(S(=O)(=O)c2cc([N+](=O)[O-])ccc2Cl)CC1 | -5% | 0% | -20% | ? | 28µM* | ?
Cn1ccsc1=NC(=O)c1cccc(OC(F)F)c1 | -5% | 4% | 62% | 10% | 0% | -2%
C=CCNC(=O)CSc1ccc(Cl)cc1 | -8% | 16% | 47% | 7%[12.7 µM] | -1% | -17%
C=CCn1c(N)cc(=O)nc1SC(C)C(=O)Nc1cccc2ccccc12 (stereo unspecified) | -4% | 9% | 27% | 11%[59 µM] | 2% | -12%
CSc1cc2c(s1)c1cnn(Cc3cccc(O)c3)c(=O)c1n2C | . | . | . | . | . | -31%
CCCCNc1cc(=O)n(C)c(=O)[nH]1 | -6% | -1% | 34% | 50µM* | 6% | -13%
O=C(c1ccco1)N1CCN(S(=O)(=O)c2ccc(Br)s2)CC1 | -14% | ? | 4% | 13µM* | -12% | -16%
CC(=O)Nc1cccc(C(=O)N/N=C/c2cccc(C)n2)c1 | 27µM* | ? | 2% | -30% | 47% | 13µM*
CC(C)NC(=O)CN1C(=O)c2cccnc2Sc2ccccc21 | . | . | 20% | 24%[59 µM] | -17% | -8%
CC(C)CN1C(=O)NC(NS(=O)(=O)c2ccc(N)cc2)(C(F)(F)F)C1=O (stereo unspecified) | 21µM* | 4% | 31% | 17%[59 µM] | 4% | -6%
COc1ccc(-c2cc(-c3ccc(OC)cc3)nc(-c3ccc4c(c3)NC(=O)CO4)c2)cc1 | -2% | ? | 27% | -32%[2.33 µM] | -7% | -13%
CN(Cc1ccco1)c1nc(-c2ccccc2C(F)(F)F)nc2ccccc12 | . | -30% | . | 1%[0.501 µM] | . | .
O=C(NCc1ccccc1)c1ccc(NC(=O)c2ccco2)cc1 | -1% | 7% | 43% | 67% | -26% | -2%
O=C(CSc1nnc(-c2cccnc2)n1Cc1ccco1)c1ccccc1 | -7% | -23% | 24% | -16%[12.7 µM] | -29% | -19%
CCOC(=O)C1CCN(Cc2ccc(OCc3ccccc3)c(OC)c2)CC1 | -12% | 13% | -2% | 50µM* | -32% | -6%
COC(=O)C1=C(C)C(c2ccc(OC)cc2)NC(=S)N1 (stereo unspecified) | -9% | 8% | 39% | 21%[12.7 µM] | 0%[57.1 µM] | -21%[57.1 µM]
COC(=O)[C@@]1(Cc2ccc(F)cc2)[C@H]2c3cc(C(=O)N(C)C)n(Cc4nc5ccccc5[nH]4)c3C[C@H]2CN1C(=O)c1ccccc1 | 0% | -4% | -2% | 50µM* | ? | ?
O=C(Nc1ccc(N2CCOCC2)cc1)c1cc2c(s1)CCCC2 | -7% | 5% | 0% | 40µM* | 40µM* | ?
O=C(Nc1ccccc1C(=O)NC(Cc1ccccc1)C(=O)NC1CCCCCC1)c1ccccc1 (stereo unspecified) | 27µM* | ? | -6% | 1%[12.7 µM] | 0% | -10%[11.4 µM]
COc1cc2c(cc1OC)CN(Cc1cc(OC)c(O)c(OC)c1)CC2 | -10% | 3% | 57% | 32µM* | -11% | -3%
O=C(COc1ccccc1)Nc1ccc(S(=O)(=O)NCc2ccco2)cc1 | -12% | -7% | -15% | 50µM* | ? | 50µM*
CCc1ccc2c(COC(=O)c3n[nH]c4ccccc34)cc(=O)oc2c1 | -7% | -9% | 41% | 35µM* | -2% | ?
COc1ccc(NC(C)=O)cc1NC(C)C(=O)Nc1ccccc1F (stereo unspecified) | 2% | -14% | 14% | ? | -2% | -19%
SMILES | PLK1 PBD block | Sfp inh | HP1b chromo inh | G9a inh | BAZ2B inh | JMJD2A Tudor
COc1ccc(-c2ccccc2)cc1NCc1ccccc1C | -8% | -20% | -12% | ? | 50µM* | ?
OCCCn1c(-c2ccc(F)cc2)csc1=Nc1ccc(F)cc1 | . | . | ? | 16µM* | 45µM* | 40µM*
O=C(Nc1ccccc1)c1cccc2c(=O)c3c([nH]c12)CCCC3 | . | . | 24% | -33%[59 µM] | 0% | -5%
Clc1ccccc1C1=CC(c2ccco2)n2ncnc2N1 (stereo unspecified) | -24% | 8% | 20% | 35µM* | -22% | -14%
O=C(Cc1ccccc1)Nc1ccc(Cl)cn1 | -25% | 5% | 37% | 14% | -12% | -3%
COc1cccc(S(=O)(=O)N2CCN(C(=O)c3ccco3)CC2)c1 | 2% | ? | 48% | ? | ? | -3%
CCN1CCN(C(c2cccc(OC)c2)c2sc3nc(C)nn3c2O)CC1 (stereo unspecified) | 6% | 3% | 22% | 7%[59 µM] | -1% | -24%
Cc1c[n+]([O-])n(-c2ccc(C(=O)O)cc2)n1 | -10% | 4% | 6% | ? | 56µM* | ?
CCS(=O)(=O)N1CCC(NC(=O)C(Cc2cccc(OC)c2OC)NC(C)=O)CC1 (stereo unspecified) | -4% | 12% | 34% | . | 13% | -8%
C=CCn1c(C(CCCC)CC(O)COCCC)n[nH]c1=S (stereo unspecified) | -2% | -17% | 44% | ? | 14% | -3%
CCOC(=O)N1CCN(S(=O)(=O)c2ccc(C(=O)NNc3nc4ccc(Cl)cc4s3)cc2)CC1 | -20% | 5% | 23% | 79µM* | -6% | -25%
COc1ccccc1NS(=O)(=O)c1cc(NC(=O)c2cnccn2)ccc1N1CCOCC1 | -6% | -7% | 47% | . | -15% | -14%
COc1ccc(OC)c(/C=N/NC(=O)CN2CCSCC2)c1 | -5% | -20% | ? | ? | 56µM* | 5.6µM*
CN1CCN(c2ccc(NC(=O)COc3ccc4ccccc4c3)cc2)CC1 | -7% | 5% | 12% | 35µM* | -18% | -25%
CCCOc1ccc(N2C(=O)CC(N3CCN(c4nc5ccccc5s4)CC3)C2=O)cc1 (stereo unspecified) | -8% | 4% | 44% | 45µM* | 28% | -9%
Cc1cc(OCCN2CCCC2)ccc1[N+](=O)[O-] | -5% | -6% | -12% | 7.9µM* | ? | 3.2µM*
COCC1CCN(Cc2nc(-c3ccc(OC)cc3)no2)CC1 | 0% | 10% | 48% | ? | -24% | -12%
CCCCCCCCCCOC(=O)Cn1c(COc2ccc(OC)cc2)[n+](C)c2ccccc21 | -17% | 35µM* | 16% | ? | -17% | ?
N#Cc1c(N2CCOCC2)nc(-c2ccco2)c2c1CCCC2 | -25% | 45µM* | 59% | 22µM* | 21% | 19%

From PubChem
